Our source for the binding signal values is article PMC7862700, “An all-to-all approach to the identification of sequence-specific readers for epigenetic DNA modifications on cytosine”.

What all share (assay): DAPPL (digital affinity profiling via proximity ligation, sequencing); 10 mM Tris-HCl pH 7.5, 50 mM NaCl, 1 mM DTT, 4% glycerol, room temperature, 30 min; GST-TFs on glutathione beads, 16-mer random dsDNA library, 0.1% formaldehyde crosslink after washing; high values mean tight binding
For one assay, the target named is T1, FLI1 (Homo sapiens, UniProt Q01543 1-452).
T1 sequence: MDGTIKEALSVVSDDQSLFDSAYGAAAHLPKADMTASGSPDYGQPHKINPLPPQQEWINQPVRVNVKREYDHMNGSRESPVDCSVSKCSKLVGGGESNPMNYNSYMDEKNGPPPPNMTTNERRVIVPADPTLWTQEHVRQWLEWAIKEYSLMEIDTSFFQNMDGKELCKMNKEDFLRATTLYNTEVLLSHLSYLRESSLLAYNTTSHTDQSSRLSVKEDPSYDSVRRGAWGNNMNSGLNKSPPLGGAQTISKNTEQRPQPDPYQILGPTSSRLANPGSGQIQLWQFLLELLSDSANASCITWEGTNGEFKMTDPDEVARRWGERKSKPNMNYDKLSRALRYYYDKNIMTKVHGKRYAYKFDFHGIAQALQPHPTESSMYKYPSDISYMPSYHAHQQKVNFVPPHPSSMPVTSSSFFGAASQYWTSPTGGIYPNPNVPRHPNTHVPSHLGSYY
The settings on record: protein: recombinant; tags: N-terminal GST; dsDNA, one strand shown. Summed up:
(§1)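 Binding signal is given per hexamer as its read frequency for a factor divided by its frequency in the tag-only sample. GST-fused human transcription factors were expressed in yeast, captured on glutathione beads, barcoded with DNA and pooled with that sample, then incubated with 200 nmole of a 16-mer random double-stranded DNA library in Tris/NaCl/DTT/glycerol buffer for 30 min at room temperature. The pools were then washed, crosslinked, proximity-ligated, amplified by PCR and sequenced on an Illumina NextSeq500.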

In a further assay the target is T2, ELK1 (Homo sapiens, UniProt P19419 1-428).
T2 sequence: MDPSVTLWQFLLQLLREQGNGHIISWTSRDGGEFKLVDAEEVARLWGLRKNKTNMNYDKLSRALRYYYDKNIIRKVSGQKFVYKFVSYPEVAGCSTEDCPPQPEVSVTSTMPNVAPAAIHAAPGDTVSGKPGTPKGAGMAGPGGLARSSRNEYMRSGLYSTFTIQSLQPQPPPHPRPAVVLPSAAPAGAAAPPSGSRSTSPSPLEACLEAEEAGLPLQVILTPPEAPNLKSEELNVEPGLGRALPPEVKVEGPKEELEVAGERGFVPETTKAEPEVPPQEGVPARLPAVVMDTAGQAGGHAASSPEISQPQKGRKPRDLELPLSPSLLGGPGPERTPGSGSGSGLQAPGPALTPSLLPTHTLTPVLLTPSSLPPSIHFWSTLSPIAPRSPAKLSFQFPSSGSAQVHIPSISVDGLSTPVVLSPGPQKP
The settings on record: protein: recombinant; tags: N-terminal GST; dsDNA, one strand shown. In short, it runs like this: as §1

A further assay has as its target T3, ERG (Homo sapiens, UniProt P11308 1-479).
T3 sequence: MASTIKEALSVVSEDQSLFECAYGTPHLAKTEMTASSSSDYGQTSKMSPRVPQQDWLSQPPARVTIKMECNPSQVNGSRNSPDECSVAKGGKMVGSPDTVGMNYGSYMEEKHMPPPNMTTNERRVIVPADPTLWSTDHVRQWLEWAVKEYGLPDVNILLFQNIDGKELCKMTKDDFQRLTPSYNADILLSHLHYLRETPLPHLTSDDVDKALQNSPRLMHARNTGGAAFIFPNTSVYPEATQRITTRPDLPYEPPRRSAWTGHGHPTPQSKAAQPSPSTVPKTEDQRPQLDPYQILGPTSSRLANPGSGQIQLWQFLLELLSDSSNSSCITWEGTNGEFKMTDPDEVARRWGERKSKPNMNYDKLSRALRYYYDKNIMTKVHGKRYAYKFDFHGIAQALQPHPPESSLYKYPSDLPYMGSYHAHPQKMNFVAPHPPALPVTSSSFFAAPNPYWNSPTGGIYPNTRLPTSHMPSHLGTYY
The settings on record: protein: recombinant; tags: N-terminal GST; dsDNA, one strand shown. Summed up: as §1

The next assay has as its target ELF1 (Homo sapiens, UniProt P32519 1-619). The note with it: protein: recombinant; tags: N-terminal GST; dsDNA, one strand shown. In short, it runs like this: as §1
Another assay addresses T4, EHF (Homo sapiens, UniProt Q9NZC4 1-300).
T4 sequence: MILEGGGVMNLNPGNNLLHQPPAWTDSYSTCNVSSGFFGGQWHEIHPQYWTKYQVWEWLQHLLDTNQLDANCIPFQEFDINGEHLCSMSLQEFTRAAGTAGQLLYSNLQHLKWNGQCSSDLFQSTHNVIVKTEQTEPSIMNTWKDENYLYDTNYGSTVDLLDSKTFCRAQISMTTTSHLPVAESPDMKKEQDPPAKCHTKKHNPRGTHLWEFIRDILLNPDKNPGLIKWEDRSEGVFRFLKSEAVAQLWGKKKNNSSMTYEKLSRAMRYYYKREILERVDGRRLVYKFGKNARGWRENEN
The settings on record: protein: recombinant; tags: N-terminal GST; dsDNA, one strand shown. Summed up:
as §1

A further assay addresses SPI1 (Homo sapiens, UniProt P17947 1-270). The note with it: protein: recombinant; tags: N-terminal GST; dsDNA, one strand shown. In short, it runs like this: as §1
For a further assay, the target named is SPIB (Homo sapiens, UniProt Q01892 1-262). The note with it: protein: recombinant; tags: N-terminal GST; dsDNA, one strand shown. In short, it runs like this:
as §1

In another assay the target is T5, ELK3 (Homo sapiens, UniProt P41970 1-407).
T5 sequence: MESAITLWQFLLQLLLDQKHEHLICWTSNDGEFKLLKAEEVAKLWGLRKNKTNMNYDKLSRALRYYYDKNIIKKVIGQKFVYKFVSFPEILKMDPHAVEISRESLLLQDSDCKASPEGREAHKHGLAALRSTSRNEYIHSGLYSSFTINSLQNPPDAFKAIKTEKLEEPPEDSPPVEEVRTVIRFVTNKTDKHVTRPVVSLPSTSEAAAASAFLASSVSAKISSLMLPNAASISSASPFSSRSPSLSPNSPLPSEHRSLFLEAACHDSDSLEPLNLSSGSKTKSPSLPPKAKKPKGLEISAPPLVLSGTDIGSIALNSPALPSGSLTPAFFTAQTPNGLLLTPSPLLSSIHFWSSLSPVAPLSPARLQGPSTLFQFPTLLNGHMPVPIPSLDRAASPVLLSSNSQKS
The settings on record: protein: recombinant; tags: N-terminal GST; dsDNA, one strand shown. Summed up:
as §1

The next assay has as its target T6, FEV (Homo sapiens, UniProt Q99581 1-238).
T6 sequence: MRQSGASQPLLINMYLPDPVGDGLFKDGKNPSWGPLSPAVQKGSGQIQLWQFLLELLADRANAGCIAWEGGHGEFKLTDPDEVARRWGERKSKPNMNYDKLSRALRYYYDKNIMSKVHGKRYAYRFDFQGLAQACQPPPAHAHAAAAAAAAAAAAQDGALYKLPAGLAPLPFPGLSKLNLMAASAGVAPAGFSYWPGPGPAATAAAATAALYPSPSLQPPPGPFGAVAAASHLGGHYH
The note with it: protein: recombinant; tags: N-terminal GST; dsDNA, one strand shown. In short, it runs like this:
as §1

The next assay concerns the target ETV5 (Homo sapiens, UniProt P41161 1-510). The settings on record: protein: recombinant; tags: N-terminal GST; dsDNA, one strand shown. Summed up: as §1
The next assay deals with HSF1 (Homo sapiens, UniProt Q00613 1-529). The settings on record: protein: recombinant; tags: N-terminal GST; chain copies: 3; dsDNA, one strand shown. In short, it runs like this: as §1
Chain of HSF1 (Q00613 whole entry): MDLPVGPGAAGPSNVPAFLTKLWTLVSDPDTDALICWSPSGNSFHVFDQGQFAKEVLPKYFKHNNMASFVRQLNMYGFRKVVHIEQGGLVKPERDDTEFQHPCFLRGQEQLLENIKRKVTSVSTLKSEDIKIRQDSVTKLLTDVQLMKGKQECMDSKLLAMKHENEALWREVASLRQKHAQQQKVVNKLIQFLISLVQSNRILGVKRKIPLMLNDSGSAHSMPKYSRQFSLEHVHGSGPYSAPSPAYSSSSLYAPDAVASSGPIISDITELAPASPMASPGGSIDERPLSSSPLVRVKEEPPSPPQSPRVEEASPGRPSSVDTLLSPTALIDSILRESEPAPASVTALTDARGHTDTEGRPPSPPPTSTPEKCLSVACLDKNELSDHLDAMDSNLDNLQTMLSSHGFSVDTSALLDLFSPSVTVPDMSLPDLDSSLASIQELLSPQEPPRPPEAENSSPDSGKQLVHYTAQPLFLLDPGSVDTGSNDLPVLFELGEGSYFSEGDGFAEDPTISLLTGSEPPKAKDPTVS
A further assay concerns the target ELF4 (Homo sapiens, UniProt Q99607 1-663). The note with it: protein: recombinant; tags: N-terminal GST; dsDNA, one strand shown. Summed up:
as §1

For another assay, the target named is T7, ELK4 (Homo sapiens, UniProt P28324-2 1-405).
T7 sequence: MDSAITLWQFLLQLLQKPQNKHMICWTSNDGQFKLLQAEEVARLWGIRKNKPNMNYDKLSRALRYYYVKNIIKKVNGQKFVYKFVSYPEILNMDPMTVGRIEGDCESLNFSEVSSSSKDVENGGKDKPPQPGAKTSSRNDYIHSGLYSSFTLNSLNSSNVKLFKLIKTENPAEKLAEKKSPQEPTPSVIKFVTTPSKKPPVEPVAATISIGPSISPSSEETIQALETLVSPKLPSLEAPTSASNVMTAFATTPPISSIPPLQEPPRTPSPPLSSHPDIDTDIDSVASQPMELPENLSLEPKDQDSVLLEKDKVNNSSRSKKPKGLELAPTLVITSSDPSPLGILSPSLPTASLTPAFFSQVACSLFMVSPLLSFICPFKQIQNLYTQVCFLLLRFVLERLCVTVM
The settings on record: protein: recombinant; tags: N-terminal GST; dsDNA, one strand shown. In short, it runs like this:
as §1

The next assay concerns the target T8, ELF3 (Homo sapiens, UniProt P78545 1-371).
T8 sequence: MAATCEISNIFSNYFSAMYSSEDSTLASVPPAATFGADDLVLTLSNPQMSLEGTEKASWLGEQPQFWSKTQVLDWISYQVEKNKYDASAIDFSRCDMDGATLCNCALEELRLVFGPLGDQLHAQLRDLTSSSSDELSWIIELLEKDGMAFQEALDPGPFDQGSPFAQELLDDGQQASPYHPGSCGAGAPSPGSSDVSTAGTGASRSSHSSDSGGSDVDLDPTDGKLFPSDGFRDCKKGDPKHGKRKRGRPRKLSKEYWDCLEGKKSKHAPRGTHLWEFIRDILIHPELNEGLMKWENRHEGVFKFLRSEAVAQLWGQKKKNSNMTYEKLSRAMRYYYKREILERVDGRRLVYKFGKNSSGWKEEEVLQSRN
The settings on record: protein: recombinant; tags: N-terminal GST; dsDNA, one strand shown. Summed up:
as §1

Another assay addresses CRX (Homo sapiens, UniProt O43186 1-299). The note with it: protein: recombinant; tags: N-terminal GST; dsDNA, one strand shown. In short, it runs like this: as §1
A further assay concerns the target ETV1 (Homo sapiens, UniProt P50549 1-477). The settings on record: protein: recombinant; tags: N-terminal GST; dsDNA, one strand shown. Summed up:
as §1

Chain of ETV5 (P41161 whole entry): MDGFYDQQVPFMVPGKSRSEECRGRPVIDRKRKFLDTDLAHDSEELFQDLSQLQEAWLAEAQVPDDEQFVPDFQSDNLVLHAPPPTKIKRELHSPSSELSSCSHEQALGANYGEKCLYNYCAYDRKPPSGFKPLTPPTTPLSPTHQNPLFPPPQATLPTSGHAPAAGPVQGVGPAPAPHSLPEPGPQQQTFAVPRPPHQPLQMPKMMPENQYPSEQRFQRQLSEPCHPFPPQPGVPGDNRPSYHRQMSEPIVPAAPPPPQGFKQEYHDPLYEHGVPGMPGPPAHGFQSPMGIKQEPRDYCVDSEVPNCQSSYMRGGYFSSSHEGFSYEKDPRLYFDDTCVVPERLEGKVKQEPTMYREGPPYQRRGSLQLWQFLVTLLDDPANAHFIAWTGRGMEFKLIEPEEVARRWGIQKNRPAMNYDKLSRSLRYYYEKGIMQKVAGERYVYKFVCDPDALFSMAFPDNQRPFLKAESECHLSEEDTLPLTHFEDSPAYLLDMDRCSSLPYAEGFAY
Chain of ELF1 (P32519 whole entry): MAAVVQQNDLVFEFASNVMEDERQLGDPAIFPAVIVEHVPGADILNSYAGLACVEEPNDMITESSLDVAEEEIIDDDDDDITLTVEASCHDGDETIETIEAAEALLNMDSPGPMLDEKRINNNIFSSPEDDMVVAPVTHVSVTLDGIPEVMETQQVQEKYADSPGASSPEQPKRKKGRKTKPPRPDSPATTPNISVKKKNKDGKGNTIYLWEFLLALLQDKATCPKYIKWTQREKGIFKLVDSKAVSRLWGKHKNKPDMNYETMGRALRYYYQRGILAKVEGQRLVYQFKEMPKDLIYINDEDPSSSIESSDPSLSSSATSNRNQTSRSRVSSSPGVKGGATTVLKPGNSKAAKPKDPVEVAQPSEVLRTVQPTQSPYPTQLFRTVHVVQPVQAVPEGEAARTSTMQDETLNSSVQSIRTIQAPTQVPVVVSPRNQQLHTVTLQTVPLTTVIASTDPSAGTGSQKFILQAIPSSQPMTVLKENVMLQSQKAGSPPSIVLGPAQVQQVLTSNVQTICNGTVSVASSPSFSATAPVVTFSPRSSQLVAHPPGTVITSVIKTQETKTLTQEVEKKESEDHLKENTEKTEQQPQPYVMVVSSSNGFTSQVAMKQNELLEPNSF
Chain of SPIB (Q01892 whole entry): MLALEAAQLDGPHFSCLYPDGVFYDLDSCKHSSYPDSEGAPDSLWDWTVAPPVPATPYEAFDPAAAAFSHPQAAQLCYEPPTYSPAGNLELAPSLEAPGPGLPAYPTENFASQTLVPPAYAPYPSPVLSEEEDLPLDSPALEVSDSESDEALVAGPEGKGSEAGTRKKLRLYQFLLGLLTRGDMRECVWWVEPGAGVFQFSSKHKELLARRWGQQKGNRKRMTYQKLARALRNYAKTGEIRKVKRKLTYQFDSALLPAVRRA
Chain of ELF4 (Q99607 whole entry): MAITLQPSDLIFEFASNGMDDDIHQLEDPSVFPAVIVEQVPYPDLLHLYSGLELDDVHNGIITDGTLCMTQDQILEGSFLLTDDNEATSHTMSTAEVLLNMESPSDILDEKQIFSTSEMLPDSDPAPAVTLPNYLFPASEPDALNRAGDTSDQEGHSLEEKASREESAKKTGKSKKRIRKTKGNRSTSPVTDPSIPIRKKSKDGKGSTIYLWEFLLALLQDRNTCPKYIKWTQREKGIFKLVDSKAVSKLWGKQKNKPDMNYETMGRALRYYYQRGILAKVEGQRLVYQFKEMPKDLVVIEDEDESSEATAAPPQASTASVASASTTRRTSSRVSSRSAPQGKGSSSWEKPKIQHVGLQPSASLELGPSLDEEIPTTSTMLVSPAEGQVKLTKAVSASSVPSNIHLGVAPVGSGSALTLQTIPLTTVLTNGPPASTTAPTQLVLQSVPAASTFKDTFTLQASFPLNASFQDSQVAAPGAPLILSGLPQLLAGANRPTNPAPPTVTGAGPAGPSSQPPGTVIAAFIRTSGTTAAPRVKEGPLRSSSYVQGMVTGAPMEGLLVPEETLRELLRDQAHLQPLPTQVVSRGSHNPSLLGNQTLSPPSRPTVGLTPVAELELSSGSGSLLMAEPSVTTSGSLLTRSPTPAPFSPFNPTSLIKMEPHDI
Chain of ETV1 (P50549 whole entry): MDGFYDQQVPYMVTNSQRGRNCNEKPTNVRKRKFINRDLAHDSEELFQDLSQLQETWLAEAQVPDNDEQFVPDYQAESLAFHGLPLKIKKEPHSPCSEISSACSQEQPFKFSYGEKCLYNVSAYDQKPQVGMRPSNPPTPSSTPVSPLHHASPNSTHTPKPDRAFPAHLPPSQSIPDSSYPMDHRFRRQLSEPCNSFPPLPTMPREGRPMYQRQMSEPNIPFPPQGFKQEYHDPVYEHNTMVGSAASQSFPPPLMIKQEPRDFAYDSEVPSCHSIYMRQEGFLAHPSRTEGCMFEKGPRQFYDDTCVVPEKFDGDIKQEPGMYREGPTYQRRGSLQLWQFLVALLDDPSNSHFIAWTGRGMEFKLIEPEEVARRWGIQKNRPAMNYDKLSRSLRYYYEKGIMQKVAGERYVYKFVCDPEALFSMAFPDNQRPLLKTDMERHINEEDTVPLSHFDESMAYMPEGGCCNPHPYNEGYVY
Chain of CRX (O43186 whole entry): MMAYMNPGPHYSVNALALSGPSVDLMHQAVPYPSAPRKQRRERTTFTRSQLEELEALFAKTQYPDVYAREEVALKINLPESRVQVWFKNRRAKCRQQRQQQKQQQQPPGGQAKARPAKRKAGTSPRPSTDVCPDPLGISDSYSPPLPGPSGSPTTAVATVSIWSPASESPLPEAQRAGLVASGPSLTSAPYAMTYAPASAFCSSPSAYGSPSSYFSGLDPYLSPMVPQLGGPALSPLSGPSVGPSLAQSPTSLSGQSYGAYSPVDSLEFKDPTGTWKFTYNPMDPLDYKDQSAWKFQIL

As for AAGCGA, the binding signal in the assay with FLI1 was 1.02 fold enrichment (6-mer frequency, TF over GST control); in the assay with ELK1 it was 1.02 fold enrichment (6-mer frequency, TF over GST control); with ERG, 1.11 fold enrichment (6-mer frequency, TF over GST control); in the assay with ELF1, 1.06 fold enrichment (6-mer frequency, TF over GST control); with EHF, 1.19 fold enrichment (6-mer frequency, TF over GST control); with SPI1, 1.07 fold enrichment (6-mer frequency, TF over GST control). The binding signal in the assay with SPIB is 1 fold enrichment (6-mer frequency, TF over GST control); with ELK3, 1.07 fold enrichment (6-mer frequency, TF over GST control); in the assay with FEV it was 1.04 fold enrichment (6-mer frequency, TF over GST control); in the assay with ETV5, 1.04 fold enrichment (6-mer frequency, TF over GST control); with HSF1, 1.04 fold enrichment (6-mer frequency, TF over GST control); with ELF4, 1.09 fold enrichment (6-mer frequency, TF over GST control). For the same sequence, the binding signal was 1.06 fold enrichment (6-mer frequency, TF over GST control) in the assay with ELK4; 1.08 fold enrichment (6-mer frequency, TF over GST control) in the assay with ELF3; 1.09 fold enrichment (6-mer frequency, TF over GST control) with CRX; 1 fold enrichment (6-mer frequency, TF over GST control) with ETV1.
